# Many of the other results were omitted from the sample, so hits are more common in it than they were.
# VCAM1 pot = TNF alpha stimulated VCAM1 expression potentiation; HUVEC TNFa-stimulated VCAM-1 immunofluorescence, high-content imaging; scaled per plate to unstimulated/TNFa-only wells; activation, % at 2 µM; 93,000 compounds, 0.19% hits; AID 808;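 active = activation above the screen mean plus 3 SD, with well images confirming the hit on visual review, cut at about 28% in these data, passing the limit was not always enough; inconclusive = activation above that limit but images do not confirm it; inactive = activation not above that limit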;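 also: signal is the number of cytoplasmic VCAM-1 stained grains per positive cell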
# VCAM1 pot confirm = potentiators of TNFa-induced VCAM1 expression, confirmation, imaging, HUVEC, triplicate retest; activation, % at 2 µM; HUVEC TNFa-stimulated VCAM-1 immunofluorescence imaging; shares compounds with VCAM1 pot; 230 tested, under 10 active;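 active = activation above 30% in triplicate retests at 2 µM, then confirmed by visual review of the well images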;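 also: scaled per plate between unstimulated and TNFa-stimulated DMSO control wells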
# An asterisk follows results filed as active; ? = inconclusive.
SMILES,VCAM1 pot,others
Cc1ccc(S(=O)(=O)/N=C(\c2ccc(Cl)cc2)N2CCOCC2)cc1,6.3,
CC1CCCC(N2CCN(C(=O)c3cccc(F)c3)CC2)C1 (stereo unspecified),9.5,
COC(=O)c1ccc(Oc2nc(NC(C)C)nc(N(C)C)n2)cc1,27.3,
CCOC(=O)c1c(NC(=O)OC)sc(C(=O)N(CC)CC)c1C,-0.5,
CNc1nc(Oc2ccc(=O)n(C)n2)nc(N2CCOCC2)n1,8.9,
CCCN1C2=C(C(=O)CCC2)C(c2ccc(F)cc2)C2=C1c1ccccc1C2=O (stereo unspecified),18.7,
O=C(NCc1cccs1)C1CCCN1S(=O)(=O)c1ccccc1F (stereo unspecified),-3.4,
Cc1cc(C)c(-c2cc(NC(=O)CSc3n[nH]c(N)n3)n(-c3ccccc3)n2)cc1C,-1.4,
Cc1cc(S(=O)(=O)N2CCCC2)ccc1OCC(=O)NCc1ccco1,7.6,
O=C1c2oc3ccccc3c(=O)c2C(c2ccccn2)N1Cc1ccccc1 (stereo unspecified),-5.2,
COc1ccc(-c2nc(C#N)c(NCc3cccnc3)o2)cc1OC,4.1,
CC1=C(C(=O)Nc2cc(C)ccc2C)C(c2cccs2)NC(=S)N1 (stereo unspecified),51.6*,VCAM1 pot confirm=-11.3
CSc1n[nH]c(NCc2cccs2)n1,35.4,
O=C(/C=C/NNC(=O)c1ccccc1)c1ccc(Br)cc1,-7.9,
COC(=O)c1cc(OC)c(OCc2cc(C(=O)OC)oc2C)c(OC)c1,53.0*,VCAM1 pot confirm=-10.5
CC(C(=O)Nc1ccccc1Sc1ccccc1)N(c1ccccc1)S(C)(=O)=O (stereo unspecified),-0.6,
CCNc1nc(NC(C)C)nc(Oc2ccc(OCCOc3ccc(C)cc3)nn2)n1,38.4*,VCAM1 pot confirm=2.0
COc1cccc(-c2nnn(CC(=O)Nc3cc(OC)c(NC(=O)c4ccco4)cc3OC)n2)c1,3.3,
Cc1ccc(S(=O)(=O)c2cc3c(=O)n4ccccc4nc3n(Cc3ccco3)c2=N)cc1,-19.9,
CCCC1(C(=O)OCC)NC(c2ccc(OC)cc2OC)C2C(=O)N(c3ccc4c(c3)OCCO4)C(=O)C21 (stereo unspecified),-7.1,
COc1cc(OC)cc(-c2nnc(SCC(=O)N3c4ccccc4Sc4ccccc43)o2)c1,5.9,
COc1ccc(C(=O)NCC(C)(C)SCc2c(C)cc(C)cc2C)cc1,3.9,
N/C(=N\OC(=O)c1ccc(Br)cc1)c1ccccc1,57.8*,VCAM1 pot confirm=-14.7
CCOC(=O)c1cnn(-c2nc(-c3ccc(C)cc3)cs2)c1C(F)(F)F,-96.3,
CCCC(=O)NCCCc1nc2ccccc2n1CCC,-3.7,
SMILES,VCAM1 pot,others
COC(=O)C1=C(C)N(C2CCCC2)C(=O)C1(NC(C)=O)C(F)(F)F (stereo unspecified),14.4,
CCOc1ccc(-c2nc(C#N)c(NCC(C)C)o2)cc1,2.1,
CCOC(=O)c1ccc(-n2c(=S)sc3c(=O)[nH]c(C)nc32)cc1,-87.0,
Clc1cccc(OCCn2cncn2)c1Cl,?,VCAM1 pot confirm=-9.8
CC(C)c1ccc(NC(=O)C(c2ccccc2)N2CCC3(CC2)OCCO3)cc1 (stereo unspecified),-2.1,
CCOC(=O)CSc1nc2ccc(C)cc2cc1C#N,-9.0,
O=C(Nc1ccc2nsnc2c1)NC1CCCCC1,56.9*,VCAM1 pot confirm=-5.8
Cc1cc(C)c(C(N)=O)c(Nc2cccc3ccccc23)n1,-0.9,
CC1CN(S(=O)(=O)c2ccc(Cl)c(C(F)(F)F)c2)CC(C)O1 (stereo unspecified),22.2,
N#CC(C#N)=CC1=C2OC(c3ccccc3)=CC(c3ccccc3)=C2CCC1,-8.0,
CCN(c1ccccc1)S(=O)(=O)c1ccc(F)cc1C,12.5,
COCCNC(=O)C(c1ccc(C)o1)N(C(=O)c1snc(C(N)=O)c1N)c1cc(C)cc(C)c1 (stereo unspecified),-7.7,
CCOC(=O)c1ccc(NC(=O)CC2SC(=NC)N(C)C2=O)cc1 (stereo unspecified),-17.5,
CC(=O)N(CC1CCCO1)c1nnc(-c2ccccn2)s1 (stereo unspecified),4.6,
O=C(c1ccccc1-c1nc(-c2ccc(Cl)cc2)no1)N1CCCC1,5.3,
COc1cccc(C2=NOC(C(=O)Nc3ccccc3SC)C2)c1 (stereo unspecified),1.7,
O=C(Nc1ccc(Cl)cn1)C1CCCN1S(=O)(=O)c1cccc2ccccc12 (stereo unspecified),31.2*,VCAM1 pot confirm=-11.9
O=C1Nc2ccc(F)cc2C12SCCS2,-1.5,
Cc1ccn2c(-c3csc(NCc4ccccc4)n3)c(C)nc2c1,-21.5,
O=C(CN1CCOCC1)Nc1ccc(OCc2ccccc2)cc1,0.0,
O=C(NC(Cc1ccccc1)C(=O)O)c1ccc(S(=O)(=O)N2CCCCC2)cc1 (stereo unspecified),-4.1,
COc1cccc(/C=N/NC(=O)CC(=O)NCCc2ccc(OC)c(OC)c2)c1,5.2,
CON/C=C(\C=Nc1ccc(Cl)cc1)c1ncc(C(F)(F)F)cc1Cl,1.7,
CCC(C)(CC(=O)N(C)CCC#N)c1ccccc1 (stereo unspecified),-10.8,
O=S(=O)(Nc1ccc(Cc2ccncc2)cc1)c1ccc(Br)cc1,6.5,
SMILES,VCAM1 pot,others
CCOc1ccccc1N1CCN(C(=O)c2cccc(-c3ccc(O)cc3)c2)CC1,-44.4,
O=C(CC(c1ccccc1)c1ccccc1)NCC1CCCO1 (stereo unspecified),-40.8,
CC(=O)c1cccc(NC(=O)c2ccc(S(=O)(=O)N3CCCCC3)cc2)c1,2.9,
O=C1CC(c2ccccc2)Cc2nc3ncnn3cc21 (stereo unspecified),-59.8,
CC1CCCCC1NC(=O)c1ccc2c(c1)[nH]c(=O)n2C1CCCC1 (stereo unspecified),-0.2,
Cc1ccc(CCN2CC(C(=O)NCCCOC(C)C)CC2=O)cc1 (stereo unspecified),2.2,
CCC(=O)Nc1ccc(-c2nn3c(C)nnc3s2)cc1C,-3.7,
Cc1ccc(Sc2ncccc2COC(=O)Nc2ccccc2)cc1,13.9,
C=CCNc1oc(-c2ccc(OC)cc2)nc1C#N,44.8*,VCAM1 pot confirm=-10.1
Cn1c(CCNC(=O)c2ccco2)nc2cc(NC(=O)NC3CCCCC3)ccc21,3.7,
CCc1nnc(NC(=O)c2ccc(OC)cc2OC)s1,64.3*,VCAM1 pot confirm=-1.2
O=C(Cc1ccc(Cl)cc1)Nc1ccccc1CO,-34.8,
N#Cc1nc(-c2ccc(OCc3ccccc3)cc2)oc1N1CCOCC1,-1.0,
CCOC(=O)Cc1nnc(NC(=O)CC)s1,-1.4,
CCOC(=O)c1ccc(NC(=O)Nc2ccc(S(N)(=O)=O)cc2)cc1,2.1,
C=CCOn1c(=O)c(=O)n(OCc2ccccc2)c2ccccc21,95.5*,VCAM1 pot confirm=-15.3
Cc1cc(C)cc(C(=O)N2CCC(C(N)=O)CC2)c1,-7.1,
CC(=O)c1ccc(N2CCN(S(=O)(=O)c3cccc(S(=O)(=O)N4CCOCC4)c3)CC2)cc1,-7.6,
CCOC(=O)C1=C(c2cccc(F)c2)NC(=S)NC1C (stereo unspecified),-6.1,
CC1N(O)C(C)(C)C(c2ccccc2)=[N+]1[O-] (stereo unspecified),-7.0,
COc1cccc(S(=O)(=O)Nc2ccc3sc(C)nc3c2)c1,5.1,
C=CCn1c(SCc2nc3ccccc3c(=O)[nH]2)nnc1-c1cc2cc(Cl)ccc2o1,1.0,
Cc1nc(CS(=O)c2ccccc2)cc(N2CCOCC2)n1 (stereo unspecified),-16.3,
CCOC(=O)c1cnn(-c2ccccc2)c1-n1cccc1C(=O)C(=O)Nc1ccc(OC)cc1,10.7,
COC(=O)c1ccc(C(=O)OC)c(NC(=O)CSCc2ccc(Br)cc2)c1,-8.0,
CCc1nnc(NC(=O)c2cc3c(s2)CCCCC3)s1,9.0,
Cc1ccc(-c2nn(-c3ccccc3)cc2C2CC(c3cccs3)=NN2C(=O)CCCC(=O)O)cc1 (stereo unspecified),30.5*,VCAM1 pot confirm=-10.7
